The nature of assay [1]: Cell Viability - LYMP2-020 (AID 986).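 Also: series mostly up to about 92 µM; cells exposed to compound for 24 h at 37 °C; plate controls were DMSO only for no effect and tetraoctylammonium bromide at 92 µM for full effect; nearly all actives have a fitted effect of over 55% in size.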 In a few lines: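 Seed 2500 cells per well and incubate 5 hr at 37 C. Add compounds at a concentration series and incubate 24 hr at 37 C. Add CellTiter-Glo, wait 30 min at RT, read luminescence, and fit a Hill curve for AC50.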
Assay [2] can be described thus: Cell Viability - LYMP2-022 (AID 987).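 Also: 0% = DMSO alone and full effect = tetraoctylammonium bromide at 92 µM; nearly all actives have a fitted effect of over 55% in size.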 In a few lines: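 Cells were seeded at 2500 per well, rested 5 hr at 37 C, and treated with titrated compounds for 24 hr at 37 C. Cellular ATP was then quantified by luciferase luminescence, and AC50 values were derived from Hill-modelled concentration-response curves.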
Assay [3] in a line: Cell Viability - LYMP2-024 (AID 988).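 Also: plate controls were DMSO only for no effect and 92 µM tetraoctylammonium bromide for full effect; nearly all actives have a fitted effect of over 60% in size.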 The method, boiled down:
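qHTS cytotoxicity, human lymphoblastoid line, complete medium; 24 h cpd treatment, 37 C; CellTiter-Glo ATP luminescence readout; tetraoctylammonium bromide positive control; AC50 via Hill fit.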

Assay [4] is described as follows: Cell Viability - LYMP2-026 (AID 989).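 Also: cells exposed to compound for 24 h at 37 °C; % is scaled to controls: 0 for no effect and ±100 for the full control effect; nearly all actives have a fitted effect of over 50% in size.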 In a few lines: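 Cells are seeded at 2500 per well and held 5 hr at 37 C. Compounds are added in concentration series for 24 hr, then CellTiter-Glo reagent is applied and luminescence read.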
Assay [5] is described as follows: Cell Viability - LYMP1-002 - Assay at 24 hr (AID 993). Also: % is scaled to controls: 0 for no effect and ±100 for the full control effect. In a few lines: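 Acute toxicity is measured as concentration-dependent loss of cellular ATP in a human lymphoblastoid line (Coriell LYMP1-002) after 24 h treatment in complete medium. ATP is quantified by luciferase luminescence and AC50 derived by Hill modelling.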
The nature of assay [6]: Cell Viability - LYMP1-002 - Assay at 40 hr (AID 994).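 Also: 0% = DMSO only and full inhibition = 92 µM tetraoctylammonium bromide; nearly all actives have a fitted effect of over 60% in size.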 The method, boiled down:
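Cells are plated at 2500 per well and rested 5 hr at 37 C. Compounds are added and incubated 40 hr at 37 C. CellTiter-Glo reagent is added for 30 min at room temperature before luminescence is read.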

A short description of assay [7]: qHTS Assay for Identification of Small Molecule Inducers of Hypoxia Response (AID 2120; active = well fitted curve in the direction sought with a large enough effect in the signal ratio, with a control signal flat, not every such curve was filed as active; the % refers to the signal ratio; also: 0% is about no effect). The method, boiled down:
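Cell-based qHTS for reporter induction: hypoxia response element controlled beta-lactamase in ME-180 cells. Compounds incubated 17 h at 37 degrees C; activity from blue/green (460/530 nm) ratio, inducers ranked by AC50.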

Assay [8] deals with Estrogen receptor (Homo sapiens) (UniProt P03372). Description: qHTS assay for small molecule antagonists of estrogen receptor alpha signaling (AID 588513; active = well fitted curve in the direction sought with a large enough effect in the signal ratio, with a control signal flat, not every such curve was filed as active; the % refers to the signal ratio; also: % is scaled to controls: 0 for no effect and ±100 for the full control effect). The method, boiled down:
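Beta-lactamase reporter, antagonist mode, HEK 293 GripTite cells; 0.5nM E2 stimulus, 18 h, 37 C; CCF4 dye 2 h RT; fluorescence. IC50 and efficacy from Hill fits, normalized to E2 and DMSO.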

For assay [9] the target is unchanged. The assay is described as follows: qHTS assay for small molecule agonists of estrogen receptor alpha signaling (AID 588514; calls by dose curve;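 also: 0% = vehicle only and 100% = reference agonist; nearly all actives have a fitted effect of over 70% in size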). In a few lines: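 Efficacy is expressed against 20 nM 17-beta-estradiol (100%) and DMSO basal (0%); EC50 from Hill equation. Assay: beta-lactamase reporter in ER-alpha-UAS-bla HEK 293 cells, 18 h compound incubation, CCF4 detection.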

Assay [10] has as its target Bile acid receptor (Homo sapiens) (UniProt Q96RI1). The assay is described as follows: qHTS assay for small molecule antagonists of farnesoid X receptor signaling (AID 588526; calls by dose curve; also: % is scaled to controls: 0 for no effect and ±100 for the full control effect). In a few lines:
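Concentration-response titrations were fitted to the Hill equation for half-maximal inhibition and maximal response, with data normalised to 50 uM chenodeoxycholic acid and DMSO control wells. Cells: FXR-UAS-bla HEK293T, dialyzed FBS.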

Assay [11] addresses Glucocorticoid receptor (Homo sapiens) (UniProt P04150). Description: qHTS assay for small molecule agonists of glucocorticoid receptor signaling (AID 588532; active = well fitted curve in the direction sought with a large enough effect in the signal ratio, with a control signal flat; the % refers to the signal ratio;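 also: 100% = dexamethasone at 0.1 µM and 0% = DMSO only wells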). To be noted: HeLa MMTV-bla, beta-lactamase ratio, agonist, 18 h; stronger effect = higher value; percent of dexamethasone control, DMSO zero. The method, boiled down: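 Titration series, up to 92 uM, applied to GRE-bla HeLa cells for 18 h at 37 C. Detection by CCF4 FRET substrate after 2 h at RT.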

The target is the same in assay [12]. The assay is described as follows: qHTS assay for small molecule antagonists of glucocorticoid receptor signaling (AID 588533; active = well fitted inhibition curve with a large enough effect in the signal ratio, with a control signal flat, not every such curve was filed as active; the % refers to the signal ratio;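 also: cells stimulated with 2 nM dexamethasone as agonist; % is scaled to controls: 0 for no effect and ±100 for the full control effect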). In a few lines:
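Antagonist-mode qHTS: compound titrations added to GRE-bla HeLa cells, then dexamethasone 2 nM final; 18 h, 37 C. CCF4 FRET fluorescence normalized to dexamethasone and DMSO; IC50 from Hill fit.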

A short description of assay [13]: qHTS assay for small molecule antagonists of peroxisome proliferator-activated receptor delta signaling (AID 588535; active = well fitted inhibition curve with a large enough effect in the signal ratio, with a control signal flat, not every such curve was filed as active; the % refers to the signal ratio;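 as to max response: cells co-treated with a PPAR-delta agonist as stimulator during compound exposure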). To be noted: HEK293T PPARd-UAS-bla, beta-lactamase FRET ratio, 18 h; 460 nm channel. In a few lines: (§1)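 Inhibition of PPAR-delta response element-driven beta-lactamase expression is measured in HEK293T cells exposed to a compound titration series for 18 hrs at 37 C. Half-maximal inhibition comes from Hill equation fitting.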

Assay [14] has as its target Peroxisome proliferator-activated receptor delta (Homo sapiens) (UniProt Q03181). Described as above. The method, boiled down: as §1
The target of assay [15] is Peroxisome proliferator-activated receptor gamma (Homo sapiens) (UniProt P37231). The assay is described as follows: qHTS assay for small molecule agonists of peroxisome proliferator-activated receptor gamma signaling (AID 588536; active = well fitted curve in the direction sought with a large enough effect in the signal ratio, with a control signal flat, not every such curve was filed as active; the % refers to the signal ratio;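 also: 0% = DMSO basal wells and 100% = rosiglitazone at 2 µM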). The method, boiled down: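 Beta-lactamase reporter read-out: CCF4 fluorescence (ex 405, em 460/530 nm) after 2 h at RT. HEK293 GeneBLAzer cells were treated for 16 h at 37 C. Hill fits gave EC50 and efficacy versus 2 uM rosiglitazone (100%) and DMSO (0%).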

Assay [16] has the same target. The assay is described as follows: qHTS assay for small molecule antagonists of peroxisome proliferator-activated receptor gamma signaling (AID 588537; active = well fitted inhibition curve with a large enough effect in the signal ratio, with a control signal flat, not every such curve was filed as active; the % refers to the signal ratio;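 also: reporter cells co-stimulated with 50 nM rosiglitazone agonist during compound treatment; % of control where 0% means no effect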). The method, boiled down: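 Compounds are tested as concentration series for inhibition of rosiglitazone-driven (50 nM) reporter expression in GeneBLAzer PPAR-gamma-UAS-bla HEK293 cells. After 16 h at 37 C, CCF4 substrate is added for 2 h at room temperature and blue/green fluorescence is measured.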

Assay [17] has as its target Vitamin D3 receptor (Homo sapiens) (UniProt P11473). The assay is described as follows: qHTS assay for small molecule antagonists of vitamin D receptor signaling (AID 588541; calls by dose curve). The method, boiled down:
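VDR-UAS-bla HEK293T cells (2000/well, 2% charcoal-stripped FBS) were treated with titrated compounds plus 1-alpha,25-dihydroxyvitamin D3 (50 nM or 3 nM final) for 16 h at 37 C. CCF4 beta-lactamase fluorescence was read; Hill fits gave IC50.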

Assay [18] has the same target. The assay is described as follows: qHTS assay for small molecule agonists of vitamin D receptor signaling (AID 588543; calls by dose curve;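 also: 0% = DMSO basal and 100% = reference agonist control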). The method, boiled down:
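β-lactamase reporter, VDR-UAS-bla HEK293T, agonist mode. Cells plated 5 h at 37 °C, compound titration 16 h at 37 °C, CCF4 dye 2 h RT, ratio 460/530 nm. Hill fit → EC50, efficacy vs 50 nM 1α,25-(OH)2D3.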

For assay [19], the target named is Androgen receptor (Homo sapiens) (UniProt P10275). Description: qHTS assay for small molecule agonists of androgen receptor signaling (AID 588515; active = well fitted curve in the direction sought with a large enough effect in the signal ratio, with a control signal flat; the % refers to the signal ratio; also: % is scaled to controls: 0 for no effect and ±100 for the full control effect). To be noted: AR-UAS-bla HEK293, beta-lactamase ratio, agonist 16 h; stronger effect = higher value. The method, boiled down: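 Stimulation of an AR-responsive β-lactamase reporter in GripTite HEK293 cells was measured after 16 h compound exposure at 37 °C, via CCF4 fluorescence after 2 h RT. EC50 from Hill fits, normalized to R1881 at 30 nM.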

Assay [20] has the same target. The assay is described as follows: qHTS assay for small molecule antagonists of androgen receptor signaling (AID 588516; active = well fitted curve in the direction sought with a large enough effect in the signal ratio, with a control signal flat, not every such curve was filed as active; the % refers to the signal ratio; also: % is scaled to controls: 0 for no effect and ±100 for the full control effect). In a few lines: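 HEK293 AR-UAS-bla cells, 10% dialyzed FBS medium; cpd titration + R1881 10 nM final, 16 h 37 C; CCF4 2 h RT; FRET ratio; IC50/efficacy via Hill fit.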

Results filed as inconclusive are left out. The source made the active and inactive calls. Unless noted, calls follow the shape of the dose curve; as a rule, active = well fitted cell-killing curve with a large enough effect; inconclusive = small, poorly fitted or top-dose-only effect; inactive = flat fitted curve, though single readings scatter.

Chain of Peroxisome proliferator-activated receptor gamma (Homo sapiens) (P37231 whole entry, looked up): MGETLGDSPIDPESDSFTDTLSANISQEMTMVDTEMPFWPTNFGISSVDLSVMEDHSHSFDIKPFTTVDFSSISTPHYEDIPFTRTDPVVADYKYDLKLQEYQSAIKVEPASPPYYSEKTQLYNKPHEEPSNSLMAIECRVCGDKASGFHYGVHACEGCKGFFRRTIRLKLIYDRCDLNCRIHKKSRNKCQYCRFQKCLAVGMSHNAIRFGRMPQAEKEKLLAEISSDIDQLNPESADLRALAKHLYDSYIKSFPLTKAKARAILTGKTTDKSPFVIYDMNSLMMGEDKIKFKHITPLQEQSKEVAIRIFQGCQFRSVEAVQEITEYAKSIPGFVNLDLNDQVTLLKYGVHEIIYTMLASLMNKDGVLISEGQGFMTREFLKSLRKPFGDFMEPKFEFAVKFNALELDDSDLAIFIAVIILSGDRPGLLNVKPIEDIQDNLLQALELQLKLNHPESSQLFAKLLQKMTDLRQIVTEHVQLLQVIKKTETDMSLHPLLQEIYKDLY
Chain of Estrogen receptor (Homo sapiens) (P03372 whole entry, looked up): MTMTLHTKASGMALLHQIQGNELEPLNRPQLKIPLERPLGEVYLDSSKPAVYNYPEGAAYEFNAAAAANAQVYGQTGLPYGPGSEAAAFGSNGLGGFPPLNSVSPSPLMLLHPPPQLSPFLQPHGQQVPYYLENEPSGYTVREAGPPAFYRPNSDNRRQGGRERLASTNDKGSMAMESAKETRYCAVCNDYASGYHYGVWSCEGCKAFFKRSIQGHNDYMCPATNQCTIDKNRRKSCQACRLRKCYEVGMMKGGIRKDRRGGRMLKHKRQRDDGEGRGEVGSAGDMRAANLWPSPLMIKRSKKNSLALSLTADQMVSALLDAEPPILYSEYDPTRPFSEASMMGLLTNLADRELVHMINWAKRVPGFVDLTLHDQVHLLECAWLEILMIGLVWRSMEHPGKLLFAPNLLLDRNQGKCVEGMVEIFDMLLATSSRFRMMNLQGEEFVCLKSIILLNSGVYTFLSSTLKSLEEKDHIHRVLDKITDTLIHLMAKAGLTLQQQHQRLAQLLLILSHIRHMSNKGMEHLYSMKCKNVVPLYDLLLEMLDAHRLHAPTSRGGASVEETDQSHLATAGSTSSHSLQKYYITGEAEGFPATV
Chain of Bile acid receptor (Homo sapiens) (Q96RI1 whole entry, looked up): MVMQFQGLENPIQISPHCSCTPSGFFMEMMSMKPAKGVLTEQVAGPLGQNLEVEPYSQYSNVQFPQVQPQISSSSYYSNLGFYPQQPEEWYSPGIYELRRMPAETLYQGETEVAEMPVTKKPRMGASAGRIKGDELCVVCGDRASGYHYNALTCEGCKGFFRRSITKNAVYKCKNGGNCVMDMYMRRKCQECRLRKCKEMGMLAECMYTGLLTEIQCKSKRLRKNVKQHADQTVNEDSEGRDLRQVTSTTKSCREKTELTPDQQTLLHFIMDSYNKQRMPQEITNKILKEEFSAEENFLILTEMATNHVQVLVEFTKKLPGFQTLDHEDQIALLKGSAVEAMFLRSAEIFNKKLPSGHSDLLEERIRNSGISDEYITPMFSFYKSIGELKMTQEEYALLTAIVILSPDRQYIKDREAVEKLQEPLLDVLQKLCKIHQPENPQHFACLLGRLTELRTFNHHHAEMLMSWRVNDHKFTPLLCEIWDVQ
Chain of Glucocorticoid receptor (Homo sapiens) (P04150 whole entry, looked up): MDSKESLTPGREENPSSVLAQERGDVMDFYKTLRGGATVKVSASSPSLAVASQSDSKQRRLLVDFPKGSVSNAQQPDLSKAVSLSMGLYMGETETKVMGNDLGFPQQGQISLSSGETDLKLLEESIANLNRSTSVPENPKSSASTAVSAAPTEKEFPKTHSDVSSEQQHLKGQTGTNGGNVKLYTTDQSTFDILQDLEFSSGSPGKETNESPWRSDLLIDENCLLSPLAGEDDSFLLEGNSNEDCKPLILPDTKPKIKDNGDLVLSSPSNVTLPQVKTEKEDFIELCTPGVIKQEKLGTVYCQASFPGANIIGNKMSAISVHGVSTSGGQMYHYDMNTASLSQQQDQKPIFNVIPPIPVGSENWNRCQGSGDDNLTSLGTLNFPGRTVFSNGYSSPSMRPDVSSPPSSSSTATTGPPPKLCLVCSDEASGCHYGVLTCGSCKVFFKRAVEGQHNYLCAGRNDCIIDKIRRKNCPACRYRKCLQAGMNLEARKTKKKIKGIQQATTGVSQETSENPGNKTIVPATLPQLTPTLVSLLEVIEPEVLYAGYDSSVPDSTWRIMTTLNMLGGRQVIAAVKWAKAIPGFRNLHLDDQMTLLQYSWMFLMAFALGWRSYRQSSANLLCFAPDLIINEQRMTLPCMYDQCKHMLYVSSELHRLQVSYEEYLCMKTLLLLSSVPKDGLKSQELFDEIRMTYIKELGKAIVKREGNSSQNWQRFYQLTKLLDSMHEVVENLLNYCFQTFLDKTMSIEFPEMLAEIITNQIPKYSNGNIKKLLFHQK
Chain of Androgen receptor (Homo sapiens) (P10275 whole entry, looked up): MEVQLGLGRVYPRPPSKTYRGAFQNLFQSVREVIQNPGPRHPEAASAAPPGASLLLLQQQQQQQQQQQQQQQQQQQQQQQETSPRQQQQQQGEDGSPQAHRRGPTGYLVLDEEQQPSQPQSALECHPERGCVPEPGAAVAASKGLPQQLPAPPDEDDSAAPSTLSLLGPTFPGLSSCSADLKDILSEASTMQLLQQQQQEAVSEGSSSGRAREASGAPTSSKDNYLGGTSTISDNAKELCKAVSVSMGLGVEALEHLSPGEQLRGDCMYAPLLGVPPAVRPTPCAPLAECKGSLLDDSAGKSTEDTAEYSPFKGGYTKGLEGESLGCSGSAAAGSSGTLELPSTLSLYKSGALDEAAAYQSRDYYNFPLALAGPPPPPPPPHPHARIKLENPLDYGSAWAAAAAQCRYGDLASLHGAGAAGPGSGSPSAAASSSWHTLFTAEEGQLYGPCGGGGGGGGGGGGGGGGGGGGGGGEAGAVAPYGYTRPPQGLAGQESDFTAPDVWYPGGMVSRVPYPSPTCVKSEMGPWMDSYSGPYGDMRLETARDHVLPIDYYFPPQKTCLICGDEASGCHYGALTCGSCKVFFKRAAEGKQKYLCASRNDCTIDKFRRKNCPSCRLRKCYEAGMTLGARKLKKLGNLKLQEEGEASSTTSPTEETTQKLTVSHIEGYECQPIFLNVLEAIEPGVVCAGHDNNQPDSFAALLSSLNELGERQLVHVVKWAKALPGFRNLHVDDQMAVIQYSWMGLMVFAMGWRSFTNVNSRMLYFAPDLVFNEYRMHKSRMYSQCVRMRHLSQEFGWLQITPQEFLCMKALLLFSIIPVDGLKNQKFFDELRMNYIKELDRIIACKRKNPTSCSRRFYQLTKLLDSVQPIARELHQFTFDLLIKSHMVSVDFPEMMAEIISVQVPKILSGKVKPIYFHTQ
Chain of Vitamin D3 receptor (Homo sapiens) (P11473 whole entry, looked up): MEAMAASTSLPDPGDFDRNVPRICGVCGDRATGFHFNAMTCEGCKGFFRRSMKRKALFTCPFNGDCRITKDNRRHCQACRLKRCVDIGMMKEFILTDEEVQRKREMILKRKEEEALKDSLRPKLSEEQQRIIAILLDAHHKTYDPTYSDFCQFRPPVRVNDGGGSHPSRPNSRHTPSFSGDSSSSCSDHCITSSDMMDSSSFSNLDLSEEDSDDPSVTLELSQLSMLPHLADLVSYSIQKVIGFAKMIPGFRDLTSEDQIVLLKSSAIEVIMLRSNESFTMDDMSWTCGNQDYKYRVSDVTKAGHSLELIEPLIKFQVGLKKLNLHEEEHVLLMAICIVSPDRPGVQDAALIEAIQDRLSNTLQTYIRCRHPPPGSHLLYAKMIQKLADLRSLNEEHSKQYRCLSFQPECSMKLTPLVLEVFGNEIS
Chain of Peroxisome proliferator-activated receptor delta (Homo sapiens) (Q03181 whole entry, looked up): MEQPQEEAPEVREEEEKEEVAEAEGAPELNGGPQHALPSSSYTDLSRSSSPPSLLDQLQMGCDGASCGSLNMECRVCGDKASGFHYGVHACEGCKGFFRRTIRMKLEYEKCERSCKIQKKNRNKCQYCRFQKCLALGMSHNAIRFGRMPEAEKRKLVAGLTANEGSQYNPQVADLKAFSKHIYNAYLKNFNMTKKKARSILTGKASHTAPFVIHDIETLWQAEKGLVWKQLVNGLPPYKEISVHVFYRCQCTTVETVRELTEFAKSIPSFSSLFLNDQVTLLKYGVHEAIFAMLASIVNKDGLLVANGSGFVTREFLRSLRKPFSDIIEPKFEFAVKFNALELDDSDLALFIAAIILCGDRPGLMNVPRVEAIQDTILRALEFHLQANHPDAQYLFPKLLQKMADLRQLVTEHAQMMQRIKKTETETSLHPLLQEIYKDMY

Take `FB(F)F`: the Potency result in assay [1], in [2], in assay [3], in assay [5], in assay [6] and in [9] was “inactive” each time. Besides, in assay [14], the Potency entry was “inactive”. For the same compound, the compound was classed as inactive in assay [4], in assay [7], in [8], in [10], in assay [12] and in assay [15]. The call in assay [16], in [17] and in [18] was inactive. In assay [11], the activation is 3.97% (inactive). Besides, the max response in assay [13] turned out to be 9.97%.

On to `C[C@@H]1CC2(OC3C[C@@]4(C)C5=CC[C@H]6C(C)(C)C(O[C@@H]7OC[C@@H](O)[C@H](O)[C@H]7O)CC[C@@]67C[C@@]57CC[C@]4(C)C31)OC(O)C1(C)OC21` (stereo not given in full), for which the Potency result in [1], in [2], in assay [3], in assay [5], in assay [6] and in assay [9] was “inactive” each time. For the same compound, the call in [4], in assay [7], in assay [8] and in [17] was inactive. Also, the activation in assay [19] is -11% (inactive).

Turning to `CCC(C)(C)C(=O)O`, the Potency result in [1], in [2], in assay [3], in assay [5], in assay [6] and in assay [9] was “inactive” throughout. The call in [4], in assay [7], in assay [8], in assay [10], in assay [12] and in assay [15] was inactive. Further, the result in [16], in [17] and in assay [18] was inactive. Further, the activation in [19] is -5.44% (inactive); in [11] it was -7.32% (inactive). In assay [13], the max response was -22.2%.

`ClCCl`: the Potency result in assay [1], in assay [2], in [3], in [5], in [6] and in [9] was “inactive” in each case. For the same compound, the Potency entry in assay [14] is “inactive”. Also, the compound was called inactive in assay [4], in [7], in assay [8], in assay [20], in assay [15] and in assay [17]. Moreover, in assay [18], the result was inactive. Also, the activation in [19] was 2.05% (inactive); in assay [11], -3.26% (inactive). In addition, the max response in [13] stood at 23.4%.

As to `CCCCN(CCO)CCCC`, the Potency result in [1], in [3], in [5], in assay [6], in [9] and in [14] was “inactive” each time. For the same compound, the compound was called inactive in assay [4], in [7], in [8], in assay [10], in assay [15] and in assay [16]. Further, the compound was classed as inactive in [17]. Further, in assay [13], the max response amounted to 4.41%.

With `C=CCOC(=O)CCCCCCCC`, the Potency entry in assay [1], in assay [2], in assay [3], in assay [5], in [6] and in [9] was “inactive” throughout. For the same compound, the outcome in [4], in [7], in assay [8], in [10], in assay [15] and in assay [16] was inactive. Besides, the call in assay [17] and in [18] was inactive.

In the case of `CCCCCO`, the Potency entry in [1], in assay [3], in [6], in assay [9] and in assay [14] was “inactive” throughout. Also, the call in assay [7], in [8], in assay [10], in assay [17] and in assay [18] was inactive. In addition, the activation in assay [11] is 4.01% (inactive). For the same compound, in [13], the max response was -5.82%.

As to `O=C1CCC(=O)O1`, the Potency entry in assay [1], in assay [2], in [3], in assay [5], in [6] and in [9] was “inactive” in each case. Besides, the compound was called inactive in assay [4], in assay [7], in [8], in assay [10], in assay [12] and in [17]. Further, in assay [18], the outcome was inactive. Besides, the max response in [13] came out at 24.1%.

Consider `Oc1c(Cl)ccc(Cl)c1Cl`, for which the Potency result in assay [1], in assay [2], in assay [3], in [5], in assay [6] and in assay [9] was “inactive” each time. The compound was classed as inactive in assay [4], in assay [7], in [8], in assay [10], in assay [17] and in assay [18].

For `O=[N+]([O-])c1ccc2nc[nH]c2c1`, the Potency result in assay [1], in assay [3], in assay [6] and in [9] was “inactive” each time. In addition, the compound was classed as inactive in [4], in assay [7], in [8], in [10], in [15] and in assay [16].

The values above are taken from PubChem BioAssay (NCATS).
